Source: PubChem BioAssay
PAX8 inh HTS = lowers PAX8-driven luciferase in RMG-I cells. RMG-I TPO-luciferase reporter, SteadyGlo, 24 h. inhibition, % at 12.6 µM. actives 1.2% (n = 360,000);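 active = mean replicate inhibition at least 60% with every replicate also reaching 60%; inconclusive = only one of the two criteria is met; inactive = mean below 60% and not all replicates reaching 60%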;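 also: luciferase light reporting Pax8 driven TPO promoter activity; plate controls were median of neutral control wells for no effect and mitoxantrone controls for full effect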
esBAF inh = blocks esBAF chromatin remodeling in mouse ES cells | Bmi1-luciferase knock-in reporter, 24 h; 100% = twice the neutral-well signal | actives 2% (n = 350,000) | reporter increase, % at 12.5 µM; in the data active = activation above about 40%; inconclusive = no clear call, values can overlap the other calls;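 also: 0% = median of the plate's neutral control wells and 100% = double that signal; a rise in the Bmi1 reporter signal indicates esBAF inhibition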
TRPM1 prom inh = reduces MITF-dependent TRPM1 promoter luciferase signal; inhibition, % at 12.5 µM; SK-MEL-5 TRPM1 promoter luciferase, 24 h; actives 0.83% (n = 330,000);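 active = mean inhibition across replicates of 60% or more, whatever share of single replicates reaches that level; inconclusive = some that reach 60%, reason not given; inactive = mean inhibition across replicates below 60%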
Wnt act = Wnt/beta-catenin pathway activation | Wnt/beta-catenin reporter cell assay, activator, plate reader | actives 1.2% (n = 300,000) | activation, % at 9.35 µM | AID 743398; in the data active = activation above about 30%, passing the limit was not always enough; inconclusive = no clear call, values can overlap the other calls;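 also: 0% = neutral control wells and 100% = positive control wells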
EWS-Fli block = inhibitors of EWS/Fli oncoprotein transcriptional activity. inhibition, % at 12.6 µM. A673 NR0B1-luciferase reporter, viability-normalised. actives 0.67% (n = 350,000);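 active = mean inhibition of at least 50% after viability correction, with every replicate also passing that limit; inconclusive = mean reaches 50% but only one of two replicates passes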;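 also: firefly luciferase signal divided by Alamar Blue viability fluorescence both relative to DMSO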
MITF TRPM1 HTS = activators of MITF-driven TRPM1 promoter activity in SK-MEL-5 cells. SK-MEL-5 TRPM1-promoter luciferase, 24 h; % of positive control, neutral wells = 0. actives 0.75% (n = 300,000). activation, % at 12.5 µM. AID 588334;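 active = mean activation of at least 80% with every replicate also reaching 80%; inconclusive = mean reaches 80% but some replicate falls short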;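 also: 0% = neutral control wells and 100% = parthenolide positive control wells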
The depositor's hits bear a star; ? = inconclusive; / = not tested or not shown; ! = not confirmed by another sample. The list is not random: actives were taken first. Their share in the collection is about 4%.

SMILES | PAX8 inh HTS | esBAF inh | TRPM1 prom inh | Wnt act | EWS-Fli block | MITF TRPM1 HTS
Cc1cccnc1NC(=S)Nc1ccc(Br)cc1Cl | -134 | 55* | -63 | 11 | -45 | 58
COc1cc2sc3cc(NCC[C@@H]4CCCN4C)ccc3c(=O)c2cc1OC | -125 | 53* | -96 | 21 | -65 | 97*
CCCNC(=O)N1C[C@@H](C)[C@H](OC)CN(C)C(=O)c2ccc(NC(C)=O)cc2OC[C@H]1C | / | / | / | / | 3 | /
CCCC#Cc1ccc([C@@H]2[C@H](CO)N3C(=O)CN(C(=O)c4ccccn4)C[C@@H]23)cc1 | / | / | / | / | -5 | /
COc1ccc2c3c(n(C)c2c1)[C@H](CO)N(C(=O)C1CC1)CC31CCN(C(=O)c2ccncc2)CC1 | -2 | / | / | / | 8 | /
CCOC(=O)c1ccc(NC(=O)c2ccco2)cc1 | -183 | 72* | -75 | 21 | -98 | 75
COc1ccc(S(=O)(=O)N2CCC3(CC2)CN(C(=O)c2cccnc2)[C@@H](CO)c2c3c3ccc(OC)cc3n2C)cc1 | / | / | / | / | -5 | /
CO[C@H]1CN(C)C(=O)c2ccc(NS(=O)(=O)c3ccccc3)cc2OC[C@H](C)N(C)C[C@H]1C | / | 4 | / | / | 1 | /
CCCCC(=O)NC(c1ccc(N(CC)CC)cc1)c1ccc2cccnc2c1O (centres undefined) | 93* | -23 | 58 | -3 | 49 | /
O=C(CN1CCCCC1)Nc1ccc(Br)cc1[N+](=O)[O-] | -19 | 49* | -19 | 0 | -21 | 23
COc1cccc(NC(=O)N[C@@H]2C=C[C@H](CC(=O)Nc3ccccc3)O[C@H]2CO)c1 | 0 | 0 | / | / | -3 | /
Cn1c(SCc2ccccc2F)nnc1-c1cnccn1 | / | 22 | -53 | 12 | / | 53
O=C(Oc1ccccc1C(=O)Nc1ccccc1)c1ccccc1Br | -19 | / | -4 | -2 | 53* | 3
O=C(C[C@H]1C=C[C@H](NC(=O)CN2CCOCC2)[C@H](CO)O1)NC1CCCCC1 | 0 | 8 | / | / | 3 | /
CCOc1cc(/C=C2/NC(=S)NC2=O)ccc1OCc1ccc([N+](=O)[O-])cc1 | / | / | 63* | / | / | -63
C[C@@H]1CN([C@H](C)CO)C(=O)c2cc(NS(=O)(=O)c3ccc(F)cc3)ccc2O[C@@H]1CN(C)CC1CC1 | -1 | -4 | / | / | / | /
CCN(CC)c1ccc(/C=N/Nc2nc(C)cc(=O)[nH]2)c(O)c1 | 75* | -62 | 44 | -17 | 19 | -41
CCOC(=O)C1CCN(C(=O)c2cc3c(ccc4ccccc43)o2)CC1 | -197 | 71* | -94 | 42* | -87 | 96*
COc1ccc(-c2csc(NC(=O)c3c(C)noc3C)n2)cc1 | -45 | 48* | -35 | 9 | -36 | 33
CC(=O)Oc1cccc(NC(=O)c2ccc3c(c2)C(=O)N(CC(C)C)C3=O)c1 | -26 | 44* | -1 | 27 | -28 | 2
CCOC(=O)c1ccc(-c2ccc(/C=N/NC(=O)c3cncc(Br)c3)o2)cc1 | -50 | 44 | / | 29 | -65 | /
CN(C)c1ccc2nc3ccc(=O)cc-3sc2c1 | / | -59 | / | -9 | 36 | /
c1ccc(-c2noc(CCC3CCCC3)n2)cc1 | -28 | ? | -98 | 6 | -87 | 102*
COc1ccc(F)cc1C1=CC(=O)C[C@H](c2ccc3c(c2)OCO3)C1 | -2 | 9 | 27 | -5 | 53* | -26
COc1cccc(-c2cc(NC=O)c3ncc(-c4ccc(OC)c(OC)c4)n3c2)c1 | 17 | -21 | / | -1 | 26 | /
SMILES | PAX8 inh HTS | esBAF inh | TRPM1 prom inh | Wnt act | EWS-Fli block | MITF TRPM1 HTS
O=C1C=C(c2ccc(C(=O)O)cc2)C[C@@H](c2ccc(F)cc2)C1 | -174 | 45* | -55 | 14 | 1 | 48
Cc1c(Cl)cccc1NC(=S)NC(=O)c1ccccc1 | -111 | 60* | / | 0 | -45 | /
CC(=O)Nc1cc(-c2cccc(C(=O)NCCN(C)C)c2)cn2c(-c3ccccc3)cnc12 | 8 | 8 | / | -3 | -5 | /
C(=N\Nc1nc2ccccc2s1)/c1ccc2c(c1)OCO2 | 32 | / | -22 | 14 | -22 | 24
COCCn1c(C)cc(C(=O)CSc2nc3ccccc3s2)c1C | -7 | -52 | 9 | -2 | / | -8
COc1ccc(-c2cc(C(F)(F)F)n3nc(C(=O)Nc4cc(C)on4)cc3n2)cc1OC | / | -5 | 1 | / | / | -4
O=C(NC1CCCCC1)C(c1cccnc1)N(C(=O)CCl)c1ccc(F)cc1 (centres undefined) | 109* | / | 87* | -2 | 57* | -86
O=C(C[C@@H]1CC[C@@H](NC(=O)c2ccccn2)[C@@H](CO)O1)NCc1cc(F)cc(F)c1 | -2 | 0 | / | / | 11 | /
CCc1ccc(NC(=O)c2noc3c2CCCCC3)cc1 | / | 26 | -47 | / | / | 49
Cc1ccc(NC(=O)c2c(O)c3ccccc3n(C)c2=O)nc1 | / | 48* | -17 | / | / | /
COCCn1c(NC(=S)NC(=O)C2CC2)cc(=O)[nH]c1=O | -4 | -7 | -13 | -2 | -5 | 11
COc1ccc(N2C(=O)CN=C2Nc2nc(C)cc(C)n2)cc1 | 76* | -5 | 16 | -12 | / | -12
CCOc1ccc(-c2cc(CCCC(=O)Nc3cccc(OC)c3)no2)cc1 | 1 | -60 | ? | -8 | 64* | -65
Cc1cccc(NC(=O)NCc2ccccn2)c1 | -58 | 27 | -3 | 21 | / | 3
Cc1csc(NC(=O)CSc2nc3[nH]c(=O)cc(O)c3s2)n1 | 31 | -4 | 87* | 0 | 32 | -87
CC1CCC(C(C)C)C(=O)/C1=C/c1ccc(N)cc1 (centres undefined) | -199 | 59* | -118 | 53* | -50 | 112*
CO[C@H]1CN(C)C(=O)c2ccc(NC(=O)C3CC3)cc2OC[C@H](C)N(C(=O)Cc2ccccn2)C[C@H]1C | -6 | 1 | / | / | 4 | /
CNC(=S)N/N=C/c1ccc(N(C)C)cc1 | -163 | / | -38 | 48* | -56 | /
Cc1ccc2[nH]c(C)c(/C=C/c3cc[n+](C)cc3)c2c1 | 78* | 9 | 55 | -4 | 50 | -52
CNc1cc(-c2cccc(N(C)C)c2)ncn1 | -192 | 31 | / | 0 | -94 | /
Cc1ccc(S(=O)(=O)N(C)C[C@@H]2OCCCC[C@@H](C)Oc3ccc(NS(C)(=O)=O)cc3C(=O)N([C@@H](C)CO)C[C@H]2C)cc1 | -8 | 2 | / | / | -13 | /
CN(C)CCN1C(=O)C(=O)/C(=C(/O)c2ccc3c(c2)OCCO3)C1c1ccccn1 (centres undefined) | -58 | 9 | 0 | 37* | -8 | 0
CCOC(=O)c1nn(-c2ccc(F)cc2)cc1O | -132 | / | -86 | 20 | 1 | 92*
